Structures can show the parent of a compound that is named as a salt. ± gives the standard deviation of the averaged measurements. In all, about 1,300 compounds were measured (“normalised cell viability”: median about 1, lowest 2% from about 0.15 on). Many of the other results were omitted from the sample, so the lowest values are more common in it than they were.
System: V-C8 + BRCA2 (BRCA2-proficient hamster cells)
Assay: normalised cell viability (fraction of plate median); higher = more viable cells (less toxic)
Conditions: 5 µM
Outline: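 Cell viability was measured with a resazurin assay, normalised to the plate median (modified robust per cent of sample) and averaged over triplicate wells. Hamster V-C8 cells lacking BRCA2 and V-C8 cells with BRCA2 restored were seeded in 96-well plates. After 24 h, library drugs from 10 mM DMSO stocks were added at a final 5 μM in 100 μl medium and left for 3 days (screen 1) or 6 days (screen 2), with solvent-only wells alongside.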

Row | SMILES | normalised cell viability (treatment time: 3 days) | normalised cell viability (treatment time: 6 days)
1 | CC[N+](C)(C)Cc1ccccc1Br [Bretylium tosylate] | 0.9932 ± 0.0068 | 0.977 ± 0.013
2 | Cc1cc(/C=C/c2ccc3cc(N(C)C)ccc3[n+]2C)c(C)n1-c1ccccc1 [Pyrvinium pamoate] | 0.144 ± 0.0086 | 0.171 ± 0.014
3 | CC(=O)N(CC(O)CN(C(C)=O)c1c(I)c(C(=O)NCC(O)CO)c(I)c(C(=O)NCC(O)CO)c1I)c1c(I)c(C(=O)NCC(O)CO)c(I)c(C(=O)NCC(O)CO)c1I (stereo not given) [Iodixanol] | 0.975 ± 0.053 | 1 ± 0.059
4 | C=C(NC(=O)C(=C)NC(=O)c1csc(C2=N[C@@H]3c4csc(n4)[C@H]4NC(=O)c5csc(n5)[C@H]([C@](C)(O)[C@@H](C)O)NC(=O)[C@H]5CSC(=N5)/C(=C/C)NC(=O)[C@H]([C@@H](C)O)NC(=O)c5csc(n5)[C@]3(CC2)NC(=O)[C@H](C)NC(=O)C(=C)NC(=O)[C@H](C)NC(=O)[C@H]([C@@H](C)CC)N[C@@H]2C=Cc3c([C@H](C)O)cc(nc3[C@H]2O)C(=O)O[C@@H]4C)n1)C(N)=O [Thiostrepton] | 0.135 ± 0.0082 | 0.126 ± 0.013
5 | CN(C)CCC[C@@]1(c2ccc(F)cc2)OCc2cc(C#N)ccc21 [Escitalopram] | 1.1 ± 0.041 | 1.01 ± 0.067
6 | COc1ccc(C2CNC(=O)C2)cc1OC1CCCC1 (stereo not given) [Rolipram] | 0.985 ± 0.037 | 1.15 ± 0.22
7 | C[C@@H](O)[C@H]1C(=O)N2C(C(=O)O)=C(S[C@@H]3CN[C@H](C(=O)N(C)C)C3)[C@H](C)[C@H]12 [Meropenem] | 1.02 ± 0.037 | 1.04 ± 0.053
8 | COC(=O)C1=C(C)NC(C)=C(C(=O)OC2CCCN(Cc3ccccc3)C2)C1c1cccc([N+](=O)[O-])c1 (stereo not given) [Benidipine hydrochloride] | 0.988 ± 0.065 | 0.97 ± 0.04
9 | CCN1CCCC1CNC(=O)c1cc(S(=O)(=O)CC)c(N)cc1OC (stereo not given) [Amisulpride] | 0.974 ± 0.017 | 0.991 ± 0.058
10 | O=C(CCCCCCC(=O)Nc1ccccc1)NO [Vorinostat] | 0.132 ± 0.0091 | 0.17 ± 0.021
11 | CCCCCCC[N+](CC)(CC)CCCCc1ccc(Cl)cc1 [Clofilium tosylate] | 0.897 ± 0.063 | 0.935 ± 0.094
12 | COC(=O)C1=C(C)NC(C)=C(C(=O)OC(C)C)C1c1cccc2nonc12 (stereo not given) [Isradipine] | 1.02 ± 0.032 | 0.9264 ± 0.0066
13 | CN(Cc1cc(Br)cc(Br)c1N)C1CCCCC1 [Bromhexine hydrochloride] | 0.949 ± 0.042 | 1.02 ± 0.072
14 | CO/N=C(\C(=O)N[C@@H]1C(=O)N2C(C(=O)O)=C(C[N+]3(C)CCCC3)CS[C@H]12)c1csc(N)n1 [Cefepime hydrochloride] | 0.933 ± 0.092 | 0.888 ± 0.098
15 | CC(=O)[C@H]1CC[C@H]2[C@@H]3CC=C4C[C@@H](O)CC[C@]4(C)[C@H]3CC[C@]12C [Pregnenolone] | 1 ± 0.067 | 1.07 ± 0.12
16 | CCN(Cc1ccncc1)C(=O)C(CO)c1ccccc1 (stereo not given) [Tropicamide] | 1.065 ± 0.0083 | 1.01 ± 0.043
17 | COc1cccc2c1C(=O)c1c(O)c3c(c(O)c1C2=O)C[C@@](O)(C(=O)CO)C[C@@H]3O[C@H]1C[C@H](N)[C@H](O)[C@H](C)O1 [Doxorubicin hydrochloride] | 0.12 ± 0.0088 | 0.122 ± 0.0099
18 | O=C(Oc1cccc2cccnc12)c1ccccc1 [Benzoxiquine] | 0.791 ± 0.052 | 0.738 ± 0.056

Row | SMILES | normalised cell viability (treatment time: 3 days) | normalised cell viability (treatment time: 6 days)
19 | CC(=O)OCC(=O)[C@@]1(O)[C@H](C)C[C@H]2[C@@H]3CCC4=CC(=O)C=C[C@]4(C)[C@@]3(F)[C@@H](O)C[C@@]21C [Dexamethasone acetate] | 1.08 ± 0.057 | 1.02 ± 0.056
20 | CC(C)(C)NCC(O)COc1cccc2c1CCC(=O)N2 (stereo not given) [Carteolol hydrochloride] | 1.06 ± 0.052 | 1.06 ± 0.044
21 | CC(=O)Nc1c(I)c(NC(C)=O)c(I)c(C(=O)O)c1I [Diatrizoic acid dihydrate] | 0.996 ± 0.035 | 1.05 ± 0.077
22 | O=C(O)CCC(=O)Nc1ccc(S(=O)(=O)Nc2nccs2)cc1 [Succinylsulfathiazole] | 0.979 ± 0.083 | 1.04 ± 0.04
23 | Cc1c(Cl)cccc1Nc1ncccc1C(=O)O [Clonixin Lysinate] | 0.938 ± 0.067 | 0.983 ± 0.046
24 | Cn1c(=O)c2c(ncn2C)n(C)c1=O [Caffeine] | 0.998 ± 0.053 | 0.996 ± 0.057
25 | Nc1ccc(C(=O)O)c(O)c1 [4-aminosalicylic acid] | 0.944 ± 0.086 | 1.03 ± 0.043
26 | CCC(=O)OCC(=O)[C@@]1(OC(=O)CC)[C@@H](C)C[C@H]2[C@@H]3CCC4=CC(=O)C=C[C@]4(C)[C@@]3(Cl)[C@@H](O)C[C@@]21C [Beclomethasone dipropionate] | 1 ± 0.081 | 0.987 ± 0.048
27 | N=C(N)NCC1COC2(CCCCC2)O1 (stereo not given) [Guanadrel sulfate] | 1.06 ± 0.038 | 1.03 ± 0.041
28 | CCCCCCCCNC(C)C(O)c1ccc(SC(C)C)cc1 (stereo not drawn) [Suloctidil] | 0.653 ± 0.045 | 0.743 ± 0.068
29 | CC(C)[C@H]1CC[C@H](C(=O)N[C@H](Cc2ccccc2)C(=O)O)CC1 [Nateglinide] | 1.04 ± 0.051 | 1.04 ± 0.091
30 | CCCC(=O)Nc1ccc(OCC(O)CNC(C)C)c(C(C)=O)c1 (stereo not given) [Acebutolol hydrochloride] | 0.99 ± 0.034 | 1.04 ± 0.012
31 | c1ccc(-c2ccc(C(c3ccccc3)n3ccnc3)cc2)cc1 (stereo not given) [Bifonazole] | 0.951 ± 0.042 | 0.914 ± 0.066
32 | O=C(CCCN1CC=C(n2c(=O)[nH]c3ccccc32)CC1)c1ccc(F)cc1 [Droperidol] | 1.05 ± 0.013 | 1.07 ± 0.015
33 | CS(=O)(=O)c1ccc(C2=C(c3ccccc3)C(=O)OC2)cc1 [Rofecoxib] | 1 ± 0.039 | 1.02 ± 0.06
34 | CNNCc1ccc(C(=O)NC(C)C)cc1 [Procarbazine hydrochloride] | 0.879 ± 0.049 | 0.956 ± 0.099
35 | CN1CCC(OC(c2ccccc2)c2ccccc2)CC1 [Diphenylpyraline hydrochloride] | 0.976 ± 0.11 | 1.04 ± 0.037

— the supplement of paper PMC6609913
